Screens (PubChem)
CYP2C19 inhib: blocks human cytochrome P450 2C19; P33261; 21% of 96,000 active; CYP2C19 Supersomes, luciferin-H EGE luminescence, 30 min; inhibition, % at 5 µM;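 active = CYP2C19 inhibition above a set limit at 5 µM in the primary screen, cut at about 50% in these data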;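 also: plate controls were negative control wells for no effect and 2.5 mM tranylcypromine positive control for full effect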
PostGolgi ctrl: inhibits growth of the yeast control strain; AID 738; inhibition, % at 10 µM; 5% of 98,000 active; efflux-deficient yeast background strain, growth absorbance A615, 16 h
CYP2C19 activ: increases human CYP2C19 enzyme activity; recombinant CYP2C19, luciferin-H EGE luminescence; active compounds read high; 0 = fully inhibited enzyme, 1 = untreated enzyme; AID 1025; 96,000 tested, under 10 active; activation factor at 5 µM; P33261;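 active = activation factor of at least 2 at 5 µM in the primary screen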;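 also: 0 = wells with 2.5 mM tranylcypromine and 1 = vehicle-only wells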
PostGolgi yeast: growth inhibition of a yeast mutant, post-Golgi transport screen; post-Golgi transport phenotypic cell assay; inhibition, % at 10 µM; 0.9% of 98,000 active; AID 739;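 also: yeast cells grown in 1536-well plates; yeast grown about 18 h at 30C before absorbance read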
CYP2C9 inhib: blocks human cytochrome P450 2C9; P11712; CYP2C9 Supersomes, luciferin-H conversion, luminescence; inhibition, % at 5 µM; 20% of 96,000 active;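 active = blocking of liver enzyme CYP2C9 beyond about 50% at 5 µM, limit read from the data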
Target sequence (P11712 whole entry, looked up): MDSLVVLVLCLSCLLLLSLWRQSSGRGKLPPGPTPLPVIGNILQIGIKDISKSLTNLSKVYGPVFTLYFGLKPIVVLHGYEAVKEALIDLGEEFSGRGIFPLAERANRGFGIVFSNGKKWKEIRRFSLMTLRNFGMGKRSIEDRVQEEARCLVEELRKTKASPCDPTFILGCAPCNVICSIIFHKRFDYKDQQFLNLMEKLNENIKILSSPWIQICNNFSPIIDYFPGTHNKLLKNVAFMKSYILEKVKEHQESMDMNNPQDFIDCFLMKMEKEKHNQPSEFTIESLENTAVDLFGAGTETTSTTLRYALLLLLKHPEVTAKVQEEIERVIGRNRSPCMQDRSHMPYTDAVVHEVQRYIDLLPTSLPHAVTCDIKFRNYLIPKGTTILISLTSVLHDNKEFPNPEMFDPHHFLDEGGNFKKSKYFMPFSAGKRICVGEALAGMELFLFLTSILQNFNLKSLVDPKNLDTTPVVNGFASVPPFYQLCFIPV
CYP2C9 act: CYP2C9 (human) activation. P11712. 1.4% of 96,000 active. activation factor at 5 µM. recombinant CYP2C9, luciferin-H conversion, luminescence; active compounds read high; factor 1 = untreated enzyme, 0 = blocked. AID 1024;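 active = activation factor of 2 or more for CYP2C9 at a 5 µM dose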;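 also: 0 = sulfaphenazole-blocked wells and 1 = vehicle-only wells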
Starred values were filed as active, the others as inactive; . = no result given. An excerpt weighted towards active compounds, which were near 32% of everything screened. Rule as the data show it, unless noted: active = inhibition above about 30%; inactive = the rest.

SMILES	CYP2C19 inhib	PostGolgi ctrl	CYP2C19 activ	PostGolgi yeast	CYP2C9 inhib	CYP2C9 act
COc1cccc(-n2c(SCC(=O)NCCc3ccccc3)nnc2-c2ccoc2C)c1	98.1*	4.8	0	-6.1	87.7*	0.1
O=C(NCC1CCCO1)c1onc(CSc2cccc3ccccc23)c1C(=O)O (centres undefined)	45.9	5.8	0.5	-6.6	82.2*	0.2
Cc1ccc(C(=O)NCCc2csc(C)n2)cc1	13.0	.	0.9	1.6	53.2*	0.5
CO/N=C/c1ccc(N2CCN(C(=O)c3ccc(C)cc3)CC2)c([N+](=O)[O-])c1	39.0	0.9	0.6	-12.2	36.6	0.6
CSc1nc(-c2ccccc2)nn1C(=O)c1ccc(C)cc1	25.1	-0.6	0.7	-3.0	15.0	0.8
COc1cccc(-c2cc(C(=O)Nn3cnnc3)c3ccccc3n2)c1	77.3*	4.6	0.2	-0.5	97.3*	0
CCCCC(c1nnnn1CC1CCCO1)N1CCN(c2cc(Cl)ccc2C)CC1 (centres undefined)	95.7*	30.8*	0	1.4	90.3*	0.1
Cc1ccc2c(CC(=O)NCc3ccc4c(c3)OCO4)coc2c1	52.3*	-6.5	0.5	-6.2	78.7*	0.2
CN(C)c1c([N+](=O)[O-])cc2[nH]c(=O)[nH]c2c1[N+](=O)[O-]	-16.8	-12.3	1.2	1.9	19.6	0.8
CCOC(=O)N1CCC(Nc2c(NCCCN(CC)Cc3ccccc3)c(=O)c2=O)CC1	0.9	4.0	1	3.5	-8.0	1.1
Cc1ccc(Sc2nc3c(c(=O)[nH]c(=O)n3C)n2CCc2ccccc2)cc1	3.2	35.2*	1	-15.3	16.0	0.8
Cc1[nH]c(=O)[nH]c(=O)c1S(=O)(=O)NCC12CC3CC(CC(C3)C1)C2	-4.1	43.4*	1	-1.8	-2.2	1
COc1ccccc1NC(=O)C(C)NS(=O)(=O)c1ccc(F)cc1 (centres undefined)	53.4*	2.6	0.5	-3.6	-204.6	3*
COc1cc(C(=O)N(Cc2ccco2)Cc2cc3ccccc3[nH]c2=O)cc(OC)c1OC	29.1	28.0	0.7	1.5	29.4	0.7
COC(=O)c1[nH]c2ccc(C)cc2c1NC(=O)CN1CCc2cc(OC)c(OC)cc2C1	67.4*	14.3	0.3	7.3	80.6*	0.2
CCOC(=O)c1ccc(N2C(=O)CC(N(Cc3ccc4c(c3)OCO4)C(=O)Nc3ccccc3)C2=O)cc1 (centres undefined)	81.1*	12.8	0.2	-5.1	89.2*	0.1
CC(C)C(c1nnnn1Cc1cccs1)N1CCN(c2ccccc2)CC1 (centres undefined)	-1.8	18.9	1	8.6	5.4	0.9
CCN(CC)CCCN(Cc1cc2cc(OC)ccc2[nH]c1=O)C(=O)Nc1ccc(F)cc1	62.3*	-4.1	0.4	1.9	84.4*	0.2
Cc1cc(C(=O)c2cnc(/N=C/N(C)C)s2)cc(C)c1O	41.0	1.7	0.6	-2.2	-103.3	2*
COc1ccc2nc(NC(=O)C(NS(=O)(=O)c3cccs3)C(C)C)sc2c1 (centres undefined)	55.1*	2.1	0.4	-7.0	63.4*	0.4
COC(=O)[C@H]1CCCN1C(=O)Nc1cccc(Oc2c(F)c(F)c(F)c(F)c2F)c1	.	-6.6	.	5.6	.	.
c1ccc(C2CC(c3cccs3)n3nnnc3N2)cc1 (centres undefined)	83.2*	9.4	0.2	4.9	73.6*	0.3
CC(=O)C1=C(C)NC(=O)NC1c1ccc(OC2CCCC2)cc1 (centres undefined)	32.5	1.2	0.7	-4.6	-8.0	1.1
CCC(C)(C)n1nnnc1C(c1ccc2ncccc2c1)N1CCN(Cc2ccc3c(c2)OCO3)CC1 (centres undefined)	-4.3	2.6	1	-0.5	0.7	1
O=C(NS(=O)(=O)c1ccccc1)c1ccccc1O	4.0	-4.2	1	-4.7	89.3*	0.1
SMILES	CYP2C19 inhib	PostGolgi ctrl	CYP2C19 activ	PostGolgi yeast	CYP2C9 inhib	CYP2C9 act
Cc1cnc(NC(=O)CSc2nnc(CNc3ccc(F)cc3)n2CC2CCCO2)s1 (centres undefined)	1.8	-13.3	1	0.3	24.9	0.8
O=C(/C=C/c1ccccc1)CC(O)(c1ccccc1)C(F)(F)C(F)F (centres undefined)	45.5	65.6*	0.5	8.2	43.0	0.6
CC(C)CCNC(=O)C(c1cccs1)N(CC1CCCO1)C(=O)Cn1nnc2ccccc21 (centres undefined)	1.7	2.3	1	-2.6	12.8	0.9
COc1ccc(C(=O)Cn2c(N3CCOCC3)nc3ccccc32)cc1OC	-16.2	.	1.2	.	-5.9	1.1
Cc1cc(C)cc(-c2nnc(SCC(=O)N3CCN(C(=O)c4ccco4)CC3)o2)c1	49.8	9.4	0.5	-6.0	-102.6	2*
COC(=O)c1[nH]c2ccc(C)cc2c1NC(=O)CN1CCN(c2ccccc2)CC1	89.6*	19.6	0.1	11.6	75.4*	0.2
CCC(=O)NCCc1nc2cc(NC(=O)c3ccccc3OC)ccc2n1C	-0.6	-0.7	1	2.8	-7.8	1.1
NC(=O)C1CCN(Cc2nc(-c3ccccc3)no2)CC1	4.9	2.7	1	-11.4	7.3	0.9
O=C(CS(=O)(=O)Cc1ccccc1)N1CCc2ccccc21	47.8	4.0	0.5	1.4	-108.9	2.1*
CCCCn1nc(C(=O)O)ccc1=O	7.5	-2.7	0.9	2.4	9.3	0.9
O=C(NCc1ccc2c(c1)OCO2)C1CC(c2ccccc2O)=NO1 (centres undefined)	27.6	8.3	0.7	-10.3	-43.6	1.4
CCOc1ccccc1C(=O)Nc1cccc(-c2nnc(-c3ccccc3)o2)c1	17.3	31.5*	0.8	9.5	-81.0	1.8
Cc1ccc([N+](=O)[O-])cc1NC1OC(CO)C(O)C1O (centres undefined)	-7.3	0.4	1.1	20.9	-2.3	1
CCOc1ccc(CCNS(=O)(=O)c2cccc3nsnc23)cc1OCC	85.5*	7.1	0.1	18.7	56.6*	0.4
CCc1cc(C=C(Cl)Cl)oc(=O)c1C	83.1*	16.6	0.2	5.3	24.1	0.8
CCOC(=O)CSc1nnc([C@H](Cc2ccccc2)NC(=O)OC(C)(C)C)o1	40.8	-2.1	0.6	1.9	0.9	1
COc1ccc(-c2cc(-c3ccccc3)c(C#N)c(S(C)(=O)=O)n2)cc1	-18.2	51.0*	1.2	3.9	3.8	1
CCc1ccccc1N1CCN(S(=O)(=O)c2ccc(F)c(C)c2)CC1	89.9*	13.4	0.1	-3.2	90.1*	0.1
O=C(N/N=C1/C(=O)c2cccc3cccc1c23)c1ccc(Cl)cc1	37.1	11.1	0.6	37.3*	20.4	0.8
CC1(C)Cc2c(sc3nc(-c4ccccc4Cl)n(N)c(=O)c23)CO1	-6.0	10.1	1.1	-14.7	-15.6	1.2
